mIDH1 inhibitor: inhibitors of human mutant IDH1 R132H. 390,000 compounds, 0.093% hits. IDH1-R132H enzyme, NADPH consumption, diaphorase/resazurin fluorescence. O75874. Potency, µM (highest dose often 76.6 µM), without a hit: top-dose activity change, negative = inhibition, hits mostly inhibitors; further: potency means the concentration at half of the fitted maximal effect; on the % scale 0 is the no-effect control and ±100 the full control effect; nearly all actives have a fitted effect of over 65% in size
Target sequence (O75874 whole entry R132H, stated change not applied): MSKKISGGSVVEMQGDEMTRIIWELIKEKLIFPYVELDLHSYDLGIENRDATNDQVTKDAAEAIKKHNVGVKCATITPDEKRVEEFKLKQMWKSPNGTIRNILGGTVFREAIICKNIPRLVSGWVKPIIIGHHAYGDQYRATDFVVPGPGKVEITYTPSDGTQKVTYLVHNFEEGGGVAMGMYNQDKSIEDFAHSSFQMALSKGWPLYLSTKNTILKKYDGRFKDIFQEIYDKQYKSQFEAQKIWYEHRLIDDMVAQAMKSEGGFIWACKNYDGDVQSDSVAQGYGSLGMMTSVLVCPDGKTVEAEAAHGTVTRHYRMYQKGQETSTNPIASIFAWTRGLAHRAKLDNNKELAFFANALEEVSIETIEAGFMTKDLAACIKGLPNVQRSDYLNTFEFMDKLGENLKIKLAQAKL
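IDH1-R132H (0.5 ug/mL) preincubated 30 min with compound, then NADPH (0.016 mM) and alpha-KG (2 mM) added; 80 min at RT, pH 7.5. Remaining NADPH coupled via diaphorase/resazurin to fluorescence (540/590 nm); concentration-response curves normalized to no-enzyme control.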
TDP43 rescue: rescues yeast growth from TDP-43 toxicity. 410,000 compounds, 1.8% hits. TDP-43 expressing yeast growth rescue, BacTiter-Glo, 24 h. Potency, µM (series often up to 46.1 µM), for inactives: top-dose growth rescue (activation), most hits filed as activators; further: potency means the concentration at half of the fitted maximal effect; % of control where 0% means no effect; nearly all actives have a fitted effect of over 50% in size
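Galactose-induced TDP-43 yeast, OD600=0.02, compound pinned; 24 hr, 30 deg C; BacTiter-Glo luminescence for growth. Inhibitors of TDP-43 toxicity read as activators.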
aSyn rescue: inhibitors of alpha-synuclein toxicity in yeast | Potency, µM (titrated, usually from 46.1 µM), without a hit: at the top dose growth rescue (activation), usual class: activators | Yeast expressing alpha-synuclein, growth rescue, BacTiter-Glo, 24 h | 370,000 compounds, 0.14% hits | AID 652106; further: potency means the concentration at half of the fitted maximal effect; % of control where 0% means no effect; nearly all actives have a fitted effect of over 65% in size
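Rescue of yeast growth: cells expressing toxic alpha-synuclein, induced in galactose at OD600 0.02, incubated with compound 24 h at 30 C. ATP luminescence quantified growth; inhibitors of toxicity appear as activators.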
Abeta rescue: restores growth of yeast expressing A-beta42 peptide; yeast expressing A-beta42, growth rescue, OD600, 48 h; response scale: 0% DMSO, 100% iron-clioquinol control; Potency, µM (highest dose often 46.1 µM), most hits filed as activators; 410,000 compounds, 0.063% hits; AID 1347071; further: potency means the concentration at half of the fitted maximal effect; nearly all actives have a fitted effect of over 55% in size
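Yeast A-beta toxicity model in growth medium with pinned compounds, 48 h at 30 C; growth read as absorbance at 600 nm. Normalized to FeCl3/clioquinol equimolar mix (positive) and DMSO (negative).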
FUS yeast rescue: rescues growth of FUS-expressing yeast. 390,000 compounds, 0.24% hits. AID 1347120. Potency, µM (titrated, usually from 76.6 µM), hits mostly activators. S. cerevisiae FUS-expressing, growth rescue, OD600, 24 h;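 further: potency means the concentration at half of the fitted maximal effect; plate controls were DMSO vehicle for no effect and reference control for full effect; nearly all actives have a fitted effect of over 55% in size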
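Restored growth of FUS-toxic S. cerevisiae, read as 600 nm absorbance after 24 h at 30C in galactose medium (starting OD 0.005). Controls CP55940 and DMSO.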
LDHA inh: LDHA (human) enzyme inhibition | purified LDHA, NADH/diaphorase-resazurin fluorescence; stronger effect = lower value | activity change, % (values are at about 110 or 230 µM) | 480,000 compounds, 0.15% hits | AID 1347041; in the data active means activity change below about -30%; inconclusive means mostly about -25% to -30%;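 further: plate controls were DMSO wells for no effect and wells without enzyme for full effect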
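LDH5 2 nM; NADH 0.06 mM, pyruvate 0.2 mM; 200 mM Tris pH 7.4, EDTA, Tween-20; 5 min RT. Detection: diaphorase 0.133 mg/mL + resazurin 37 µM, fluorescence ex540/em590 at 0 and 20 min; normalized to enzyme-free and DMSO wells.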
* = called active by the depositor; i = inactive; ? = inconclusive; nt = no result shown; ! = repeats disagree; [ ] = another dose, or the depositor's remark. In the library only some 2% were active in any assay of this set; here they are far more common. Unless noted, the call rests on the fitted dose curve; in most records, active means well fitted curve in the direction sought with a large enough effect; inconclusive means small, poorly fitted or top-dose-only effect, or another doubt; inactive means no such curve, though single readings can be large; an effect the other way counts as inactive or inconclusive.

SMILES	mIDH1 inhibitor	TDP43 rescue	aSyn rescue	Abeta rescue	FUS yeast rescue	LDHA inh
CN(C(=O)CSc1nc(-c2ccccc2)cn1N)C(c1ccccc1)c1ccccc1	3%	1%	-7%	i	32µM*	3
N#Cc1cccc(CN2CCN(c3oc(C4CC4)nc3C#N)CC2)c1	nt	nt	nt	nt	nt	0
CCOc1ccccc1C(=O)OCc1ccc(C#N)cc1	nt	nt	nt	nt	nt	-2
Fc1cccc(F)c1CSc1nc2ccccc2[nH]1	0%	13µM*	-7%	i	i	-16
CN(C)C(=O)CCc1ccc2c3c([nH]c2c1)[C@]1(CCC2CCCC2)[C@@H](C(=O)N2CCOCC2)C[C@H](CC(=O)NCCC2=CCCCC2)C(=O)N1CC3	-27%	21%	0%	i	16µM*	4
CCc1ccc2[nH]c(=O)c(C3C(C#N)=C(N)Oc4c3ccc3cccnc43)cc2c1 (configuration not stated)	-20%	4%	8%	i	25µM*	7
CC(C)(C)OC(=O)N1CCc2onc(-c3ccc(Br)cc3)c2C1=O	13%	?	-1%	i	i	-5
Cc1ccc2c(CN(C)CCOc3ccccc3Cl)cc(=O)oc2c1	nt	nt	nt	nt	nt	2
Cc1nc(Nc2nc3c(c(=O)[nH]2)CCC3)nc2ccccc12	4%	14µM*	11µM*	i	i	-1
COc1ccc(-n2c(=O)c3ccccc3n(Cc3cccc(C)c3)c2=O)cc1	14%	2%	nt	i	i	1
O=C(OCC(=O)N1CCCc2ccccc21)c1ccccc1[N+](=O)[O-]	-1%	35µM*	6%	i	nt	-1
CCCCn1nnnc1C(c1ccccc1)N1CCN(c2ncccn2)CC1 (configuration not stated)	nt	28%	7%	i	i	-10
N#C/C(=C\c1ccc(O)c(O)c1)C(=O)c1ccc(O)c(O)c1	-9%	18%	-3%	i	i	-90*
Cn1nc(C(F)(F)F)c(C(=O)Nc2ccc(C(F)(F)F)cc2)c1Cl	7%	20µM*	-4%	i	i	4
FC(F)(F)c1cc(-c2cccs2)nc(NC2CCCCC2)n1	nt	nt	nt	nt	nt	7
Brc1cccc(/C=N/Nc2ccc3ccccc3c2)c1	nt	nt	nt	nt	nt	20
Cc1cc(SCC2=NNC(=O)C2)c(Cl)cc1Cl	0%	?	6%	i	35µM*	-4
O=C(NCC1CCCO1)c1ccccc1NS(=O)(=O)c1cc([N+](=O)[O-])ccc1Cl (configuration not stated)	1%	-18%	22µM*	i	nt	2
Cc1cccc(Cc2cnc(N3C(=N)SC(C)C3=O)s2)c1 (configuration not stated)	0%	22µM*	10µM*	?	i	-16
O=C1C=C(c2ccccc2C(F)(F)F)C[C@@H](c2ccc3c(c2)OCO3)C1	-4%	18µM*	15%	i	i	-4
CCc1ccc(CNC(=O)c2cnc3c(C)cccn3c2=O)cc1	2%	16µM*	nt	i	i	-2
Cc1ccc(CNc2cc(C(=O)O)ccc2C)s1	3%	?	19%	i	i	-11
CCCOc1ccccc1C(=O)N1CCC(c2nc3ccccc3s2)CC1	0%	?	nt	i	i	-7
COc1ccc2c(c1)[nH]c1c(Cl)ncnc12	8%	11µM*	?	i	i	-3
COc1cc(/C=C/C(=O)c2ccc(C)cc2)ccc1OCC#N	1%	20µM*	0%	i	nt	-17
SMILES	mIDH1 inhibitor	TDP43 rescue	aSyn rescue	Abeta rescue	FUS yeast rescue	LDHA inh
O=C(CS(=O)(=O)c1cccc2nsnc12)N1CCN(c2ccccc2F)CC1	5%	6%	nt	i	i	10
CC(C)CCC(CCNC1CCC(C)CC1)C1CCOC(C)(C)C1 (configuration not stated)	nt	nt	nt	nt	nt	-7
COc1cccc(-c2nc(CCl)cs2)c1	6%	11µM*	-8%	i	i	-5
COc1cc(NC(=O)c2cc(-c3cc(F)ccc3OC(C)C)n[nH]2)cc(OC)c1OC	nt	0%	6%	i	i	4
O=C(Nc1nc(-c2ccc3ccccc3c2)cs1)C1CCN(S(=O)(=O)c2cccs2)CC1	-2%	18%	5%	i	nt	-30*
CCOc1c(OC)cc(Br)c2cc(C(=O)O)[nH]c12	nt	nt	nt	nt	nt	5
O=C1CC(CSc2ccc(Cl)cc2)=NN1	-2%	25%	-3%	i	i	-12
O=C(NC(=S)Nc1ccccc1Br)C1CCCCC1	1%	16µM*	-23%	i	nt	-1
COC(=O)N1C(=O)[C@](c2ccc(OC)cc2)(C(C)C)N1C(=O)OC	3%	18µM*	19%	i	i	-1
COc1ccc(Cc2nnc(NC(=O)C3CC(=O)N(c4ccc(C)c(Cl)c4)C3)s2)cc1OC (configuration not stated)	nt	nt	nt	nt	nt	-2
Brc1cccc(-c2nc3cc4c(cc3[nH]2)OCCO4)c1	nt	nt	nt	nt	nt	-1
Cc1ccc(S(=O)(=O)N(C)C[C@@H]2Oc3ccc(NS(=O)(=O)c4ccccc4)cc3CC(=O)N([C@@H](C)CO)C[C@H]2C)cc1	0%[38.3 µM]	9%	8%	i	?	-7
CC(C)c1ccc2oc(=O)cc(CN3CCN(c4ccc(F)cc4)CC3)c2c1	1%	14µM*	7%	i	i	-5
O=[N+]([O-])c1cccc(CON=C2CCC3(CC2)OCCO3)c1	nt	nt	nt	nt	nt	7
CCN(CC)C(=O)c1sc2c(c1C)c(=O)n(-c1ccccc1)c(=O)n2Cc1cc(=O)n2ccccc2n1	-8%	?	nt	i	i	-3
CSc1nn(Cc2cccc(Cl)c2)c(N(C(C)=O)C(C)=O)c1S(=O)(=O)c1ccccc1	-10%	11µM*	nt	i	i	?
CCOc1ccc(C2=Nn3c(CC)nnc3SC2)cc1	9%	18µM*	2%	i	i	1
O=C(/C=C/c1ccco1)NC(=S)Nc1ccccc1N1CCOCC1	0%	25µM*	2%	i	i	7
O=[N+]([O-])c1ccc2c(c1)-c1ccccc1C2O (configuration not stated)	6%	11µM*	5%	i	i	13
Cc1cc(=S)nc[nH]1	nt	nt	nt	nt	nt	1
COC(=O)[C@@]12CCCCN1[C@H](c1ccc(-c3ccc(F)cc3)cc1)[C@@H]1C(=O)N(C)C(=O)[C@@H]12	-25%	13µM*	16%	i	i	-8
Cc1ccc(Sc2nnc(-c3ccccc3)cc2C#N)cc1	1%	21%	4%	i	i	-6
CCc1cc2c(=O)[nH]c(-c3ccccn3)nc2s1	10%	?	18µM*	?	nt	11
Cc1oc2cc(OC(=O)c3cccs3)ccc2c(=O)c1-c1ccccc1	nt	nt	nt	nt	nt	-5

From PubChem BioAssay
